A selection: hits, their analogues and other compounds. The true share with any hit is near 12%.
JMJD2A Tudor: JMJD2A Tudor domain (human) inhibition; Potency, µM (titrated, usually from 114 µM), for inactives: at the top dose activity change, negative = inhibition, hits mostly inhibitors; AlphaScreen JMJD2A-Tudor / H3K4me3 peptide binding; 390,000 compounds, 4.4% hits; O75164; note: % is set by controls: 0 for no effect and ±100 for the full control effect; nearly all actives have a fitted effect of over 50% in size
BAZ2B block: inhibitors of human BAZ2B bromodomain | Q9UIF8 | AlphaScreen BAZ2B-H3K14Ac peptide displacement | Potency, µM (highest dose often 114 µM), without a hit: at the highest dose activity change, negative = inhibition, usual class: inhibitors | 360,000 compounds, 4.4% hits; note: % is set by controls: 0 for no effect and ±100 for the full control effect; nearly all actives have a fitted effect of over 60% in size
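BAZ2B 50 nM plus b-H3(5-23)K14Ac 50 nM, PBS pH 7.4/0.01% Tween-20, 30 min RT; compound added (max 110 uM), 30 min RT; streptavidin donor/Ni-chelate acceptor beads 10 ug/mL final, 20 min dark; AlphaScreen read.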
PLK1 PBD inh: inhibitors of human PLK1 polo-box domain binding; AID 720504; 360,000 compounds, 2.8% hits; Potency, µM, for the others: max response, negative = inhibition, hits mostly inhibitors; P53350; Plk1 PBD binding of FITC phosphopeptide, fluorescence polarization; note: series mostly up to about 57 µM; % is set by controls: 0 for no effect and ±100 for the full control effect; nearly all actives have a fitted effect of over 65% in size
G9a inh: inhibitors of human histone lysine methyltransferase G9a; Q96KQ7; G9a H3K9 monomethylation, AlphaScreen, 2 h; Potency, µM (highest dose often 102 µM), for the others: at the highest dose activity, negative = inhibition, most hits filed as inhibitors; 350,000 compounds, 8.8% hits; note: % is set by controls: 0 for no effect and ±100 for the full control effect; nearly all actives have a fitted effect of over 75% in size
Target sequence (Q96KQ7 913-1193 limits assumed): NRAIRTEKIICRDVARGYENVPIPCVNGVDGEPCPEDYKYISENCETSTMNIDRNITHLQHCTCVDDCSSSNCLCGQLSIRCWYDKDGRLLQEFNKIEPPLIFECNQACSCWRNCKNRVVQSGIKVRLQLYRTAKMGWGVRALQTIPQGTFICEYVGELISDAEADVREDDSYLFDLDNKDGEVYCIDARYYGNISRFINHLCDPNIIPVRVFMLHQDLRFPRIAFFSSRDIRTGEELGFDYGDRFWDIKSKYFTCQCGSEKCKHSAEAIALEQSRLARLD
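Quantitative HTS format: methyltransferase activity on a biotin-tagged H3K9 peptide is measured by AlphaScreen, using a rabbit anti-monomethyl-H3K9 antibody with streptavidin donor and anti-IgG acceptor beads. Final levels are 20 nM enzyme, 500 nM peptide, 20 uM SAM; 2 h RT.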
Sfp PPTase inh: Sfp phosphopantetheinyl transferase inhibition | Biochemical Sfp PPTase activity, qHTS | Q9F4F7 | 310,000 compounds, 3.5% hits | Potency, µM, for inactives: largest response in the series, negative = inhibition, most hits filed as inhibitors;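 note: the enzyme is Sfp with the accession as filed and its product quenches rhodamine fluorescence; 0% = enzyme reaction without inhibitor and -100% = no enzyme wells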
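Buffer: 50 mM Hepes-Na pH 7.6, 10 mM MgCl2, 0.01% Nonidet P-40, 0.01% BSA. Enzyme 15 nM, pre-exposed to compound 15 min; substrates then added and fluorescence change tracked over 30 min.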
HP1b binding inh: inhibitors of HP1-beta chromodomain binding to methylated histone tails. AlphaScreen HP1-beta / biotin-H3K9me3 peptide binding. Potency, µM (titrated, usually from 114 µM), for inactives: top-dose activity change, negative = inhibition, usual class: inhibitors. AID 540317. 390,000 compounds, 0.56% hits; note: nearly all actives have a fitted effect of over 70% in size
Target sequence (P83916 whole entry, looked up): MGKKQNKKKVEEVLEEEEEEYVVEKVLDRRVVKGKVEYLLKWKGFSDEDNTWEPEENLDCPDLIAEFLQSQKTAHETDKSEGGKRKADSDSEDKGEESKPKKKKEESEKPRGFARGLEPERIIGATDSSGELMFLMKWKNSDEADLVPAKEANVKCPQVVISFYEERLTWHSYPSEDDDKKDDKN
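HP1-beta protein (50 nM final) preincubated 30 min at room temperature with biotinylated H3(1-18)K9me3 peptide (50 nM) in PBS pH 7.4, 0.01% Tween-20, then compound added for 30 min. AlphaScreen streptavidin donor/nickel chelate acceptor beads (10 ug/mL final), 30 min dark, luminescence read.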
Starred values were filed as active, the others as inactive; [ ] = another dose, or the depositor's remark. Calls come from the whole dose curve; as a rule, active = well fitted curve in the direction sought with a large enough effect; inconclusive = small, poorly fitted or top-dose-only effect, or another doubt; inactive = no such curve, though single readings can be large; an effect the other way counts as inactive or inconclusive. Potency is the fitted concentration of half-maximal effect.

Screening COc1cccc(CNS(=O)(=O)c2c(C(=O)N3CCCCC3)c(C)n(C)c2C)c1 returned JMJD2A Tudor -15%, BAZ2B block -17%[57.1 µM], PLK1 PBD inh -8%, G9a inh 7%, Sfp PPTase inh 9% and HP1b binding inh 63%.
`COc1cc(C#N)ccc1OC(=O)c1cccc(S(=O)(=O)N2CCN(C)CC2)c1` gave JMJD2A Tudor -6%, BAZ2B block 11%, PLK1 PBD inh -26%, G9a inh 50µM* and HP1b binding inh 18%.
CCN(C(=O)c1nn(-c2ccc(C)cc2)c(=O)c2c1c1ccccc1n2C)c1ccc(F)cc1 was read as JMJD2A Tudor -18%, G9a inh 1.3µM* and HP1b binding inh 9%.
`O=C1c2ccccc2NC(c2ccccc2OCc2ccccc2)N1Cc1ccco1` (centres undefined) gave JMJD2A Tudor -10%[57.1 µM] and HP1b binding inh 12%[57 µM].
For COc1ccccc1/C=C(/C(=O)OCC(=O)Nc1ccc(N(C)C)cc1)c1ccccc1 the results were JMJD2A Tudor inconclusive, BAZ2B block 10µM*, PLK1 PBD inh -19%, G9a inh 10µM*, Sfp PPTase inh -5% and HP1b binding inh inconclusive.
For Cc1ccc(N2CCN(c3c(CN4CCCC4)c(=O)oc4ccccc34)CC2)c(C)c1 the results were JMJD2A Tudor inconclusive, BAZ2B block -36%, G9a inh -24%[59 µM] and HP1b binding inh -11%.
For COC(=O)/C=C1/SC(=NC(=O)c2ccccc2)NC1=O the results were JMJD2A Tudor inconclusive, BAZ2B block -35%, PLK1 PBD inh -26%, G9a inh 22µM*, Sfp PPTase inh 28µM* and HP1b binding inh 15%.
CC(=O)CSc1ncnc2c1cnn2-c1ccccc1 was read as JMJD2A Tudor -19%, BAZ2B block 2%, PLK1 PBD inh 24µM*, G9a inh 34%[59 µM], Sfp PPTase inh 21% and HP1b binding inh -5%.
Screening CC(=O)NN1C(=O)/C(=C\c2ccccc2)SC1=S returned JMJD2A Tudor -26%, BAZ2B block -29%, PLK1 PBD inh 5%, G9a inh 12%, Sfp PPTase inh 13% and HP1b binding inh 25%.
Cc1cc(C)cc(C(=O)NCC(=O)OCC(=O)Nc2cccnc2Cl)c1 was read as JMJD2A Tudor 10µM*, BAZ2B block 3%, PLK1 PBD inh -13%, G9a inh 5%, Sfp PPTase inh 20% and HP1b binding inh -18%.
For CC1CCC2(CC1)NC(=O)N(CC(=O)NCc1ccc(F)cc1)C2=O (centres undefined) the results were JMJD2A Tudor -2%, BAZ2B block -1%, PLK1 PBD inh -15%, G9a inh 22%[12.7 µM] and HP1b binding inh 31%.
For CCOc1ccc(NC(=O)c2nc(S(=O)(=O)Cc3ccccc3F)ncc2Cl)cc1 the results were JMJD2A Tudor -5%, BAZ2B block -2%, G9a inh -39%[59 µM] and HP1b binding inh 48%.
Screening O=C(Nc1cccc([N+](=O)[O-])c1)c1ccc(-c2ccccc2)cc1 returned JMJD2A Tudor -16%, BAZ2B block 0%, PLK1 PBD inh -23%, G9a inh 11%[59 µM], Sfp PPTase inh 28% and HP1b binding inh 4%.
`O=C(CSc1ccccn1)N1CCCC(Nc2ccccc2)C1` (centres undefined) gave JMJD2A Tudor -32%, BAZ2B block 1%, PLK1 PBD inh inconclusive, Sfp PPTase inh 10% and HP1b binding inh 11%.
`CCCCn1c(N)c(N(CCOC)C(=O)c2cnc(C)cn2)c(=O)[nH]c1=O` gave JMJD2A Tudor -9%, BAZ2B block 12%, PLK1 PBD inh -5%, G9a inh 40µM* and HP1b binding inh 27%.
`CC(NS(=O)(=O)c1ccc2c(c1)OCCO2)c1ccccc1` (centres undefined) gave JMJD2A Tudor -11%, BAZ2B block -35%, PLK1 PBD inh -4%, G9a inh -19%, Sfp PPTase inh 11% and HP1b binding inh 2%.
`N#Cc1c(N)n(C2OC(CO)C(O)C2O)c2ncnc(N)c12` (centres undefined) gave JMJD2A Tudor -8%, PLK1 PBD inh 1% and HP1b binding inh 28%.
For CCc1ccc(S(=O)(=O)Nc2ccc(O)c3ccccc23)cc1 the results were JMJD2A Tudor inconclusive, BAZ2B block inconclusive, PLK1 PBD inh inconclusive, G9a inh 15%[2.33 µM], Sfp PPTase inh -3% and HP1b binding inh inconclusive.
`O=C(Nc1ccccc1N1CCCC1)c1ccc(Cl)cc1Cl` gave JMJD2A Tudor -29%, BAZ2B block 6%, PLK1 PBD inh -6%, G9a inh -7%, Sfp PPTase inh 9% and HP1b binding inh 24%.
`Cc1c(Cc2ccccc2)c(=O)n2c([nH]c3ccccc32)c1C#N` gave JMJD2A Tudor -10%[11.4 µM], BAZ2B block -4%, PLK1 PBD inh -15%, G9a inh 0%, Sfp PPTase inh 79µM* and HP1b binding inh 64%.
O=S(=O)(Nc1cc(Sc2cccc3cccnc23)c(O)c2ccccc12)c1ccccc1 was read as BAZ2B block inconclusive, G9a inh 1.6µM* and Sfp PPTase inh 10µM*.
Screening CC(=O)Nc1cccc(NC(=O)CSc2nnc(Cc3cccn3C)n2CCc2ccccc2)c1 returned JMJD2A Tudor -16%, BAZ2B block -37%, PLK1 PBD inh -9%, G9a inh 50µM*, Sfp PPTase inh 3% and HP1b binding inh 1%.
For Cc1cc(C)c(-n2[nH]nnc2=S)c(C)c1 the results were JMJD2A Tudor 32µM*, BAZ2B block inconclusive, PLK1 PBD inh 30µM*, G9a inh 14µM*, Sfp PPTase inh 28µM* and HP1b binding inh -17%.
`COc1cccc(/C=C/C(=C2\C(=O)N(c3ccccc3)N=C2C)c2ccc(Br)cc2)c1OC` gave JMJD2A Tudor inconclusive, PLK1 PBD inh inconclusive and HP1b binding inh 40µM*.
Screening O=C(c1ccncc1)N1CCC2(CC1)CN(c1ccncc1)C2 returned G9a inh 23%[12.7 µM] and Sfp PPTase inh 2%.

High-throughput results (PubChem BioAssay)
